Sampled rows, rich in hits. Any-hit rate of the full collection: about 1.5%.
IDH1 R132H inh: human IDH1 R132H inhibition; 390,000 compounds, 0.093% hits; IDH1-R132H enzyme, NADPH consumption, diaphorase/resazurin fluorescence; Potency, µM (top dose mostly 76.6 µM), for inactives: at the highest dose activity change, negative = inhibition, actives largely listed as inhibitors; AID 602179; O75874; note: potency is the fitted concentration of half-maximal effect; nearly all actives have a fitted effect of over 65% in size
Target sequence (O75874 whole entry R132H, stated change not applied): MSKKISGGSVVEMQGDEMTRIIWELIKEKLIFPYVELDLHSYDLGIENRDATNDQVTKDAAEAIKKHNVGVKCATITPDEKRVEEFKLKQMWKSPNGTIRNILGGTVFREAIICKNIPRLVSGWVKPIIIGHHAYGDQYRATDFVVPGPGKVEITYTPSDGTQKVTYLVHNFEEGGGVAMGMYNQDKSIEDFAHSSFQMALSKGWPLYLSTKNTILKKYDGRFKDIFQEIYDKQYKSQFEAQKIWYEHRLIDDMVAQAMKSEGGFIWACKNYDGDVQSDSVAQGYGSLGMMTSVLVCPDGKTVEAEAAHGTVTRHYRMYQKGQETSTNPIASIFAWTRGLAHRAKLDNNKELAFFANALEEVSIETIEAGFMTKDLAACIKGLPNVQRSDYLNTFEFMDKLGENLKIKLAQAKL
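IDH1-R132H (0.5 ug/mL dispensed) in pH 7.5 Tris buffer was preincubated 30 min with compound, then given a substrate mix of 0.016 mM NADPH and 2 mM alpha-KG for 80 min at room temperature; remaining NADPH was read by diaphorase/resazurin fluorescence.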
Eya2 phos inh: Eya2 (human) phosphatase inhibition. O00167. recombinant Eya2, OMFP fluorescence dephosphorylation (OMFP is methylfluorescein phosphate). Potency, µM (highest dose often 76.9 µM), for inactives: at the top dose activity, negative = inhibition, hits mostly inhibitors. 330,000 compounds, 0.006% hits. AID 488837; note: potency is the fitted concentration of half-maximal effect
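Eya2 protein (added as 0.2 uM solution) was preincubated with compound for 10 min at ambient temperature in 50 mM HEPES pH 7.5, 50 mM NaCl, 5 uM MgCl2, 0.05% BSA, 1 mM DTT. OMFP (added at 50 uM) then reacted 10 min; fluorescence read at 485/525 nm.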
TrxR1 substrate: rat thioredoxin reductase 1 substrate activity; purified TrxR1 substrate turnover, NADPH consumption readout; AID 588456; 390,000 compounds, 0.01% hits; Potency, µM (top dose mostly 114 µM), for the others: at the highest dose activity change, negative = substrate turnover; O89049; note: potency is the fitted concentration of half-maximal effect; nearly all actives have a fitted effect of over 50% in size
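Rat TrxR1, dispensed at 90 nM, was prereduced with 400 uM NADPH (final) for 5 min at ~22 deg C, then incubated with compound 15 min before 400 uM selenite. A first-read NADPH fluorescence drop versus no-compound background flagged substrates.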
Coupling enz: counter-screen for Giardia aldolase inhibitors: coupling enzyme system; coupling enzyme system counterscreen, AmpLite Red fluorescence; activity change, negative = inhibition, % at 58.2 µM, hits read low; 290,000 compounds, 0.67% hits; in the data active = activity change below about -30%
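Counterscreen of the coupled detection system alone, without aldolase: glyceraldehyde-3-phosphate coupling enzymes plus AmpLite Red readout. Compounds at 57.5 uM final, 10 min RT preincubation, 20 min RT reaction, fluorescence 525/598 nm.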
rTrxR1 inhibitor: rat TrxR1 inhibition | O89049 | recombinant rTrxR1, NADPH fluorescence consumption, selenite substrate | Potency, µM (top dose mostly 114 µM), for inactives: at the top dose activity change, negative = inhibition, hits mostly inhibitors | 390,000 compounds, 1% hits | AID 588453; note: potency is the fitted concentration of half-maximal effect; nearly all actives have a fitted effect of over 65% in size
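Rat TrxR1 (90 nM in the dispensed reagent) was pre-reduced with 400 uM NADPH for 5 min at room temperature, then incubated with compound for 15 min. After 400 uM selenite was added, NADPH fluorescence (Ex 340/Em 450 nm) was followed for 8 min.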
* marks the source's active call; other numbers are inactive results; ? = inconclusive; nt = no result given; [ ] = remark or other dose. Unless noted, calls come from the whole dose curve; as a rule, active = well fitted curve in the direction sought with a large enough effect; inconclusive = small, poorly fitted or top-dose-only effect, or another doubt; inactive = no such curve, though single readings can be large; an effect the other way counts as inactive or inconclusive. % is set by controls: 0 for no effect and ±100 for the full control effect.

SMILES	IDH1 R132H inh	Eya2 phos inh	TrxR1 substrate	Coupling enz	rTrxR1 inhibitor
CC(C(=O)O)N1C(=O)/C(=C/C=C/c2ccco2)SC1=S (centres undefined)	-3%	13%	-18%	nt	14µM*
Cc1cc(C)cc(Cn2ncc(Cl)c(Cl)c2=O)c1	7%	-14%	4%	2	6.3µM*
Cc1ccc(NC2=C(NCCO)C(=O)c3ccccc3C2=O)cc1	15%	-3%	-11%	-48*	-13%
Cc1ccc(-c2nc3ccc(Cl)cn3c2Nc2ccccc2)o1	nt	nt	6%	nt	?
CCCC[n+]1ccn(C2=C([O-])c3ccccc3C(=O)/C2=N\S(=O)(=O)c2ccc(Br)cc2)c1	13%	7%	-9%	-59*	-16%
FC(F)(F)c1ccc2c(c1)C1C=CCC1C(c1ccncc1)N2 (centres undefined)	-2%	-3%	5%[57.1 µM]	-11	0%[57.1 µM]
COc1ccc(C(C)=O)cc1COC(=O)c1ccc2ccccc2n1	-6%	-13%	-7%	0	-14%
N#Cc1nc(NCC2CC2)nc(Nc2ccccc2)n1	nt	nt	nt	-1	nt
CC(C)(C)n1ncc2c(=O)n(Cc3cccc(-c4ccccc4)c3)cnc21	nt	nt	-3%	nt	2%
O=c1c(-c2ccc(O)cc2)coc2cc(O[C@@H]3O[C@H](CO)[C@@H](O)[C@H](O)[C@H]3O)cc(O)c12	nt	nt	nt	2	nt
O=C1c2ccccc2C(=O)c2c1ccc1c(=O)n(-c3ccccc3)[nH]c21	4%	2%	-4%	-8	2%
CCOC(=O)c1ccc(-n2c(CCC(=O)O)ccc2-c2ccccc2)cc1O	?	nt	2%	nt	50µM*
COC(=O)CCC(=O)OC1(C)C(=O)C2=CN(Cc3ccccc3)C(c3ccc(OC)cc3)=CC2=C(Br)C1=O (centres undefined)	13%	nt	?	-4	7%[57.1 µM]
C#CCN(C1CCCC1)S(=O)(=O)C=C	nt	nt	2%	nt	?
CCS(=O)(=O)c1nc(S(=O)(=O)c2ccc(Cl)cc2)c(N2CCOCC2)s1	0%	-9%	-7%	nt	?
O=C(O)c1ccccc1OS(=O)(=O)O	nt	nt	nt	4	nt
CCOC(=O)C(NC(=O)CCl)(Nc1sc(C)c(CC)c1C#N)C(F)(F)F (centres undefined)	2%	4%	-6%	-2	56µM*
Nc1ccc(S(=O)(=O)c2cc(O)c3ccccc3c2O)cc1	13%	nt	-10%	nt	2.8µM*
CN(C)CCCNc1cc(N2CCN(C)CC2)ncn1	nt	nt	0%	nt	7%
CCOC(=O)CSc1[nH]c2cc(OC)ccc2c1[N+](=O)[O-]	2%	2%	12%[57.1 µM]	-2	-53%
COc1cc2c(C#N)c(N3CCc4ccccc4C3)nc(N)c2c(N)n1	7%	6%	51%[57.1 µM]	-49*	-7%[57.1 µM]
O=C1C(Cl)=C(NCCN2CCOCC2)C(=O)c2ccccc21	9%	-8%	-7%	-17	-30%
O=[N+]([O-])c1ccc(/C=C/c2cc(Cl)nc3ccccc23)cc1	nt	nt	1%	nt	23%
O=C(Cn1ncc2c1-c1ccccc1OC2)N1CCc2ccccc21	6%	2%	-1%[57.1 µM]	3	10%[57.1 µM]
Nc1ncn(C(=S)Nc2ccccc2)n1	-3%	nt	-6%	nt	16µM*
SMILES	IDH1 R132H inh	Eya2 phos inh	TrxR1 substrate	Coupling enz	rTrxR1 inhibitor
O=C(N/N=C/c1ccc([N+](=O)[O-])o1)c1sc2ccccc2c1Cl	6%	8%	5%	1	79µM*
COc1ccc(C2Nc3cccc4cccc(c34)N2)cc1Br	3%	-26%	0%	-3	?
COc1cc2cc(CN(Cc3nnnn3Cc3ccco3)C3CCCCC3)c(=O)[nH]c2cc1OC	6%	-2%	24%	-33*	11µM*
CC(c1ccccc1)N1CCN(C(=O)CCl)CC1 (centres undefined)	-3%	13%	3%	-3	16µM*
Cc1ccc2cccc(O)c2n1	nt	nt	4%	nt	4%
Cc1cc(C)c(S(=O)(=O)ON2C(=O)c3ccccc3C2=O)cc1C	8%	13%	22%	-3	3.5µM*
O=C1c2ccccc2C(=O)N1c1ccccn1	nt	nt	0%	nt	5%
CCCCn1c(NC(=O)c2ccccc2Cl)c(C#N)c2nc3ccccc3nc21	5%	10%	?	-26	?
CC[N+]1(C)CCC(O)(/C=C/c2ccccc2)C(C(=O)/C=C/c2ccccc2)C1 (centres undefined)	3%	nt	11%[11.4 µM]	nt	0.32µM*
Oc1cccc(C2c3[nH]c4ccccc4c3CCN2Cc2ccoc2)c1 (centres undefined)	-11%	8%	6%	-3	40µM*
COCCCNC(=O)c1c(N)n(-c2ccc3c(c2)OCO3)c2nc3ccccc3nc12	8%	2%	6%	-47*	3%
O=C1S/C(=C\c2ccc(N3CCOCC3)o2)C(=O)N1c1ccccc1	7%	-5%	5%[57.1 µM]	-43*	4µM*
CC1=CC(=NOC(=O)/C=C/c2ccccc2)C=C(C)C1=O	1%	6%	4%[57.1 µM]	-45*	-49%
CC(=O)Oc1ccc(N2C(=O)C3C4C=CC(CO)(O4)C3C2=O)cc1 (centres undefined)	1%	-3%	9%[57.1 µM]	-2	3.2µM*
Cc1c(S(=O)(=O)c2ccccn2)c(N)n(Cc2ccccc2Cl)c1C	-1%	13%	8%[57.1 µM]	1	?
CC(C)c1nnc(NC(=O)c2nc(S(=O)(=O)Cc3ccccc3F)ncc2Cl)s1	0%	0%	0%	nt	50µM*
Cc1nn(-c2ccccc2)c2c1C1(C(=O)N3c4c(cccc41)C(C)CC3(C)C)C(C#N)=C(N)O2 (centres undefined)	3%	-18%	0%	-59*	0%
